From PubChem BioAssay
ABCB6 inh MLPCN = human ABCB6 transporter inhibition; actives 0.19% (n = 360,000); fluorescence ratio to DMSO, % at 10 µM; AID 602162; K562-ABCB6 porphyrin accumulation, flow cytometry, 1 h; active compounds read low;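 active means fluorescence ratio to DMSO below 75%, the collection mean minus 3 SD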;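 further: signal is porphyrin accumulated inside mitochondria; lower ratio means ABCB6 inhibition with less porphyrin fluorescence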
Target sequence (Q9NP58 whole entry, looked up): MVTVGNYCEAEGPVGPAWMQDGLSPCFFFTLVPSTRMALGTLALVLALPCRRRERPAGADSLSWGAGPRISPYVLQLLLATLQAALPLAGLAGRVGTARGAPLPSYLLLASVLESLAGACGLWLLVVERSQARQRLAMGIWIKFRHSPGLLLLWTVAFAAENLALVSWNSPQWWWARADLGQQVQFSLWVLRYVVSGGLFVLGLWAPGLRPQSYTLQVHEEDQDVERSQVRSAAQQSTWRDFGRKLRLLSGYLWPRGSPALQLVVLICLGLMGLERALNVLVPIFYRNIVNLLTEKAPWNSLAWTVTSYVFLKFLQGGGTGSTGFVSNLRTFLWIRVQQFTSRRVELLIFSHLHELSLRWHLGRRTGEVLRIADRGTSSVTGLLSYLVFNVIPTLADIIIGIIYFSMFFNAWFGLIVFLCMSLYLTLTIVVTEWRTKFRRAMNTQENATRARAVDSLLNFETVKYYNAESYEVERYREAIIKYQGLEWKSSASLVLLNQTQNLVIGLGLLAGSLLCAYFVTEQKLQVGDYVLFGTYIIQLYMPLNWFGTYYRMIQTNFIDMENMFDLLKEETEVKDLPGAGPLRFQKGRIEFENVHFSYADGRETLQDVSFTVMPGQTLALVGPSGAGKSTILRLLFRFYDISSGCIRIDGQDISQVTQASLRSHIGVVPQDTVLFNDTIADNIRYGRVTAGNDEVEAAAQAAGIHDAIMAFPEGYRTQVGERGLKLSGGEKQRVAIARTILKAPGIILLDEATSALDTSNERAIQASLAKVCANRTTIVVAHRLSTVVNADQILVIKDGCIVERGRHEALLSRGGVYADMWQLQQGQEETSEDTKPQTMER
Myeloid diff 2 = myeloid differentiation induction; actives 1% (n = 360,000); AID 624256; calls only at 10 µM; ER-HoxA9 myeloid progenitors, lysozyme-GFP differentiation, flow cytometry;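 active means normalized GFP-positive differentiation at or above the plate's own cutoff, the solvent-only control mean plus 3 SD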;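 further: cells exposed to compound for four days before flow analysis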
Exocytosis inh = blocks lytic granule exocytosis. TALL-104 LAMP-1 surface exposure, flow cytometry; cells stimulated with thapsigargin and PMA. inhibition, % at 10 µM. actives 0.66% (n = 360,000). AID 651702;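 active means inhibition above about 55%, limit read from the data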
Myeloid diff CP1 = myeloid differentiation induction. shares compounds with Myeloid diff 2. ER-HoxA9 myeloid progenitors, GFP/Mac1 double-positive flow. calls only. actives 2% (n = 2,300);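 active means share of green or green-and-red cells above 9 and 9% in run 1 or 4 and 3% in run 2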
GFP autofluor = counter-screen for myeloid differentiation promoters: compound fluorescence; shares compounds with Myeloid diff 2; ER-HoxA9 myeloid progenitors, no estrogen, GFP autofluorescence flow cytometry; vehicle wells 0%, positive control 100%; fluorescence response, % (test concentration not listed); actives 7.4% (n = 2,300);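 active means over 5% cells positive for green fluorescent reporter, or over 2% positive for both it and APC stain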
Of the large screens only hits and unclear results are named; the others gave an inactive call (follow-up assays come after a bar, where shown). An excerpt weighted towards active compounds, which were near 1.8% of everything screened.

COc1ccc(N(CC(=O)Nc2ccc(Cc3ccncc3)cc2)S(=O)(=O)c2ccccc2)cc1	none
CCCC(=O)Nc1ccc(Cl)c(NC(=S)NC(=O)c2ccco2)c1	none
Cc1cc(C)n2c(SCC(=O)NCc3ccco3)nnc2n1	none
Cc1ccc2nsnc2c1NC(=O)COc1ccccc1	none
CC(=O)N1CCN(C(=O)CCc2nc3ccccc3c(=O)[nH]2)CC1	Myeloid diff 2 active | Myeloid diff CP1 inactive | GFP autofluor inactive
COc1cc(Nc2c3ccccc3nc3ccccc23)cc(OC)c1OC	none
CCOC(=O)/C(=C\C=C1/Sc2ccccc2N1CC)C(C)=O	none
O=C(C[n+]1cccc(O)c1)NCc1ccc(Cl)cc1	none
CCOc1ccc(NC(=O)/C=C/c2ccc(OC)cc2)c([N+](=O)[O-])c1	none | Myeloid diff CP1 inactive | GFP autofluor inactive
COCCCNC(=O)c1cc(-c2cccnc2)nc2ccccc12	none
COc1ccccc1C(=O)N/C(=C\c1cn(S(=O)(=O)N(C)C)c2ccccc12)C(=O)N1CCCCC1	Myeloid diff 2 inconclusive
Cc1ccccc1NC(=O)CSc1nc(Nc2ccccc2)nc(N2CCOCC2)n1	none
COc1ccc(Cl)cc1N(CC(=O)NCCSCc1ccccc1)S(C)(=O)=O	none
Cc1ccc(S(=O)(=O)Nc2c(O)c3ccccc3oc2=O)cc1	none
C=CCc1c(C)nc(-c2ccccc2)nc1Nc1ccccc1O	Myeloid diff 2 active | Myeloid diff CP1 inactive | GFP autofluor 63.2
COc1cc(C(=O)OC(C)C(=O)N2CCCC2)cc2c1OCCO2 (stereo unspecified)	none | Myeloid diff CP1 inactive | GFP autofluor inactive
Cc1ccn(CC(=O)N2CCCC(N3CCN(c4cccc(C(F)(F)F)c4)CC3)C2)n1 (stereo unspecified)	none
Cc1ccc(S(=O)(=O)N2C[C@H]3C(=O)C[C@@H](c4ccccc4)N(S(=O)(=O)c4ccccc4[N+](=O)[O-])[C@H]3C[C@H]2c2ccccc2)cc1	Myeloid diff 2 active | Myeloid diff CP1 inactive | GFP autofluor inactive
O=C(CCC(=O)N1CCOc2ccc(Cl)cc21)NCCCN1CCN(c2ccccc2F)CC1	none | Myeloid diff CP1 inactive | GFP autofluor inactive
CCCCN(C(=O)CC1CCCC1)c1c(N)n(CC(C)C)c(=O)[nH]c1=O	none
COc1ccc(N(CC(=O)NCCSc2ccccc2)S(=O)(=O)c2ccccc2)c(OC)c1	none
COC(=O)c1c(NC(=O)CSc2n[nH]c(N)n2)sc(C)c1C	none
O=C1c2cccc3cc([N+](=O)[O-])cc(c23)C(=O)N1CCN1CCCC1	Myeloid diff 2 inconclusive
CNc1ccc(/C=C\CCCO)cn1	none
CC(C)NC(=O)C(c1ccc(F)cc1)N(C(=O)CCC(=O)Nc1ccccn1)C1CCCC1 (stereo unspecified)	none
Cc1ccccc1N(CC(=O)NCCSCc1ccco1)S(C)(=O)=O	Myeloid diff 2 active | Myeloid diff CP1 inactive | GFP autofluor inactive
CC1CC(C)CN(c2ncc3c(n2)CC(c2ccccc2Cl)CC3=O)C1 (stereo unspecified)	none
Cc1cc(/C=N\NC(=O)CC(=O)NC2CCCCC2)c(C)n1-c1cccc(Cl)c1Cl	none
COc1cccc(Oc2ncnc(N)c2[N+](=O)[O-])c1	none
CC(C)(C)OC(=O)N1CCC(c2cc(-c3cccs3)n[nH]2)CC1	none
Cc1ccc(COC(=O)CN2C(=O)NC3(CCCCC3C)C2=O)cc1 (stereo unspecified)	none
CN1CCN(Cc2nc3ccccc3c(=O)n2Cc2nc(-c3cccc([N+](=O)[O-])c3)cs2)CC1	none
c1ccc(Nc2ccnc(Nc3ccccc3)n2)cc1	Myeloid diff 2 inconclusive
CCN1CCN(c2ccc(NC(=O)CC3OC(=O)c4ccccc43)cc2C)CC1 (stereo unspecified)	none
CCCC(=O)N1CCCC1(C)C(=O)Nc1ccc2nc(C)ccc2c1 (stereo unspecified)	none
Cc1nn(Cc2cccc(C(=O)O)c2)c(C)c1[N+](=O)[O-]	none
COc1cc(OC)c(-c2c3cc(O)c(=O)cc-3oc3cc(O)c(O)cc23)cc1OC	Myeloid diff 2 active | Myeloid diff CP1 inactive | GFP autofluor 99.2
COc1ccc(-c2nc(CN3CCCCC3c3nccn3C)c(C)o2)c(C)c1C (stereo unspecified)	none
CCOC(=O)c1nc2cc3n(c(C)c-2c1C)C(C)C(C)=C3C (stereo unspecified)	none
COc1cccc(CC(=O)OCC(=O)NNC(=O)c2ccc(Br)cc2)c1	none
O=c1cc(-c2ccc(O)cc2)oc2c(O)c(O)c(O)c(O)c12	none | Myeloid diff CP1 inactive | GFP autofluor inactive
Cc1ccc(NC(=O)C2CCCN(C3=NS(=O)(=O)c4ccccc43)C2)c(O)c1 (stereo unspecified)	Myeloid diff 2 active | Myeloid diff CP1 inactive | GFP autofluor 21
Cc1c(C(=O)O)sc2nc3n(c(=O)c12)CCC(C)CC3 (stereo unspecified)	Myeloid diff 2 active | Myeloid diff CP1 inactive | GFP autofluor inactive
CCOC(=O)CC1C(=O)NCCN1S(=O)(=O)c1ccc(Cl)cc1 (stereo unspecified)	Myeloid diff 2 active | Myeloid diff CP1 inactive | GFP autofluor inactive
O=S(=O)(c1cccc2nsnc12)N1CCCCC1	Myeloid diff 2 inconclusive
CCCCCC(=O)Nc1sc(C)c(C)c1C#N	none | Myeloid diff CP1 inactive | GFP autofluor inactive
O=C(NCc1nnnn1-c1ccc(F)cc1)c1ccc([N+](=O)[O-])o1	Myeloid diff 2 active | Myeloid diff CP1 inactive | GFP autofluor inactive
Cc1cccc(N2CCN(C(=O)c3ccc(NC4=NC5CS(=O)(=O)CC5S4)cc3)CC2C)c1 (stereo unspecified)	none
COc1cccc(OC)c1OCCN1CCCC1	none
CCOc1ccc2[nH]cc(C(=O)NCc3ccc(F)cc3)c(=O)c2c1	none
Cc1ccc(F)c(N=Cc2c(O)c3ccccc3oc2=O)c1	none
O=C1[C@H]2[C@@H](c3ccc(C(F)(F)F)cc3)N[C@]3(CCCN(Cc4ccc(C(F)(F)F)cc4)C3=O)[C@H]2C(=O)N1Cc1ccccc1	none
CCOC(=O)c1cccc(NC(=O)CC2Oc3ccccc3NC2=O)c1 (stereo unspecified)	none
O=C(CCn1c(=O)sc2ccccc21)NC1=NCCS1	none | Myeloid diff CP1 inactive | GFP autofluor inactive
CN1CCc2c(sc(/N=C/c3c[nH]c4ccccc34)c2C#N)C1	Myeloid diff 2 active | Myeloid diff CP1 inactive | GFP autofluor 16.2
O=C(Nc1cccnc1)C1CCN(S(=O)(=O)c2ccc(Cl)cc2)CC1	none
Cc1ccc(C(=O)Cn2c(=N)n(N)c3ccccc32)cc1	none
COc1ccccc1C1=Nn2c(nnc2C2CCCCC2)SC1	none
CC(C)(C)c1ccc(S(=O)(=O)NC(=O)C2(C)CCN2C(=O)Cc2ccccc2Cl)cc1 (stereo unspecified)	none
Cc1cccc(NC(=S)NCC23C=CC(O2)C2C(=O)N(c4ccc(Cl)cc4)C(=O)C23)c1 (stereo unspecified)	Myeloid diff 2 active | Myeloid diff CP1 inactive | GFP autofluor inactive
COc1cc(C(=O)OCC(=O)NC2CCCCC2)cc2c1OCCO2	Myeloid diff 2 active | Myeloid diff CP1 inactive | GFP autofluor inactive
CC1(C(=O)NS(=O)(=O)c2ccccc2Cl)CCN1C(=O)Cc1ccccc1 (stereo unspecified)	none
